From PubChem BioAssay AID2057 (The Scripps Research Institute Molecular Screening Center, 2009)
About 2,100 (0.66%) of roughly 320,000 compounds were called active. For the sample, actives were picked, then their nearest neighbours and some compounds at random. Values without a mark were called inactive.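 The calls were made as follows: active = inhibition above the mean inhibition of all tested compounds plus 3 SD, set per campaign (cut at about 40% in these data); inactive = the rest.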

target: Induced myeloid leukemia cell differentiation protein Mcl-1 (Homo sapiens) (UniProt Q07820); assay: inhibitors of MCL1 binding to BIM-BH3, primary screen, biochemical, fluorescence polarization (AID 2057); conditions: GST-MCL1 / FITC-Bim-BH3 fluorescence polarization; at 10.9 µM; active compounds read high;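 also: 0% = DMSO wells and 100% = unlabeled Bim-BH3 peptide control; higher means more loss of mP so more displacement of Bim peptide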
Sequence (Q07820 whole entry, looked up): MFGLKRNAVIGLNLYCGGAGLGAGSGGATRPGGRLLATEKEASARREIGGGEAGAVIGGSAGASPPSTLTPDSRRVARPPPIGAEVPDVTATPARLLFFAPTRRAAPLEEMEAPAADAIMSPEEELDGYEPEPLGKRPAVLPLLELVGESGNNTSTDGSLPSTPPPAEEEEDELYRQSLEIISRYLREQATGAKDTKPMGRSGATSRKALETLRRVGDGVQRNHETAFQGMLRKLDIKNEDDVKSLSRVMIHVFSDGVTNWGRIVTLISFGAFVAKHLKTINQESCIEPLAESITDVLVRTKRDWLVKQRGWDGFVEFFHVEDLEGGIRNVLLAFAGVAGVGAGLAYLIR

Row | Structure (SMILES) | inhibition
1 | CC(NC(=O)CSc1nc2c(cc1C#N)CN(C)CC2)c1ccccc1 (stereo not given) | 45% (active)
2 | NC1=NC2(CCCCC2)N(c2ccc(F)cc2F)C(N)=N1 | 10.2%
3 | CC(C)OC(=O)CN1C(=O)C(=O)c2ccccc21 | 3.82%
4 | O=C(OCC(=O)N1CCOCC1)c1ccc2ccccc2c1 | -1.12%
5 | Cc1cccn2c(=O)c3cc(C(=O)NCC4CCCO4)c(=N)n(Cc4ccc(F)cc4)c3nc12 (stereo not given) | -4.4%
6 | O=c1[nH]c2ccc(S(=O)(=O)N3CCCC3)cc2[nH]1 | 5.45%
7 | COc1ccccc1C(=O)NCCC(=O)NC(C)CCc1ccccc1 (stereo not given) | -13.4%
8 | COc1cccc(NC(=S)N(CCc2c(C)[nH]c3ccccc23)Cc2ccco2)c1 | 4.2%
9 | Cc1cccc(-c2nc(Nc3ccc(O)cc3)c3ccccc3n2)c1 | 3.74%
10 | COc1cccc(NC(=O)C2C(c3ccccc3)C2(Cl)Cl)c1 (stereo not given) | 6.86%
11 | Cc1ccc2nc(COc3ccc(N(C)S(=O)(=O)c4ccccc4)cc3)cc(=O)n2c1 | 42% (active)
12 | COc1ccc(Nc2cc(Cl)ccc2C(=O)O)cn1 | 62.7% (active)
13 | O=C(NCCc1ccccc1)C1CCN(S(=O)(=O)c2ccc(Br)s2)CC1 | -0.6%
14 | Cn1ccs/c1=N\S(=O)(=O)c1ccc(C(C)(C)C)cc1 | 5.09%
15 | COc1ccc(O)c(/C=N/N=C/c2cccc([N+](=O)[O-])c2)c1 | 3.97%
16 | CCN(CC)S(=O)(=O)c1ccc2[nH]c(=O)cc(C(=O)N(C)C3CCS(=O)(=O)C3)c2c1 (stereo not given) | 7.4%
17 | COc1ccc(N2CC(C(=O)N[C@@H](C)C(=O)N3CCCCC3)CC2=O)cc1 (stereo not given in full) | 3.6%
18 | Cc1cc2ccccc2n1CCC(=O)O | 49.7% (active)
19 | Cc1ccc(OCC(=O)c2cc(C)n(Cc3ccco3)c2C)c([N+](=O)[O-])n1 | -1.45%
20 | COCCn1c(N)c(N(Cc2ccccc2)C(=O)C2CCCCC2)c(=O)[nH]c1=O | 0.45%
21 | CCn1c(=S)sc2c(=O)n(CC(=O)Nc3cccc(Br)c3)c(C)nc21 | -2.89%
22 | O=C(C1CCC1)N1CCN(S(=O)(=O)c2ccc([N+](=O)[O-])cc2)CC1 | -7.38%
23 | COC(=O)c1cc(NS(=O)(=O)c2ccc3c(c2)c(=O)n(C)c(=O)n3C)cc(C(=O)OC)c1 | 3.04%
24 | Cc1ccc(NS(=O)(=O)c2ccc(F)cc2)nc1 | 1.22%
25 | Cc1cccc[n+]1CC(=O)c1ccccc1 | 9.96%
